PubChem BioAssay (Tox21)
Inconclusive results are not listed. A call without a number means that no potency is given here. Values without a mark were called inactive. Activity calls are given as the source filed them. Unless noted, calls come from the whole dose curve.

Legend:
[1] = molecular target: Peroxisome proliferator-activated receptor delta (Homo sapiens) (UniProt Q03181); assay: qHTS assay to identify small molecule agonists of the peroxisome proliferator-activated receptor delta (PPARd) signaling pathway (AID 743212)
Chain of Peroxisome proliferator-activated receptor delta (Homo sapiens) (Q03181 whole entry, looked up): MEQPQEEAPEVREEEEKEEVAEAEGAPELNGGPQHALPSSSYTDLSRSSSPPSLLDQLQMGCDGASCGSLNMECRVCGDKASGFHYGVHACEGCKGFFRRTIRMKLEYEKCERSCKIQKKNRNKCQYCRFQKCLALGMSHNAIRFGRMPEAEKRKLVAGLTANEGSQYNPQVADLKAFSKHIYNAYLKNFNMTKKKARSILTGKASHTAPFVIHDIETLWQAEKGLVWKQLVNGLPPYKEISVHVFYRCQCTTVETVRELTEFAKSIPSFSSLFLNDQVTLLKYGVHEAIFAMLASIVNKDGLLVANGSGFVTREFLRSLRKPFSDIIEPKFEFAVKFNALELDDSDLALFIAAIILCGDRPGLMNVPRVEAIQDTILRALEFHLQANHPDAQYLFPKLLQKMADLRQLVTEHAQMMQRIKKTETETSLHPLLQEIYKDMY
Procedure, shortened: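 Beta-lactamase reporter readout: a ratiometric FRET signal from the LiveBLAzer substrate after 2 h at room temperature. Compound exposure at 37 °C in PPARδ-bla HEK293H cells driven by an upstream activator sequence.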

[2] = qHTS assay to identify small molecule antagonists of the peroxisome proliferator-activated receptor delta (PPARd) signaling pathway - cell viability counter screen (AID 743213; active = well fitted curve in the direction sought with a large enough effect in the repeat runs; an effect the other way counts as inactive or inconclusive; note: nearly all actives have a fitted effect of over 50% in size)
Procedure, shortened: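 PPARd-bla HEK293H cells (3000/well) got compound plus 300 nM L165041 agonist for 17 h at 37 C. Viability in the same wells came from CellTiter-Glo luminescence after 30 min at room temperature.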

[3] = molecular target: Peroxisome proliferator-activated receptor delta (Homo sapiens) (UniProt Q03181); assay: qHTS assay to identify small molecule antagonists of the peroxisome proliferator-activated receptor delta (PPARd) signaling pathway (AID 743215; active = well fitted inhibition curve with a large enough effect in the signal ratio in the repeat runs, not every such curve was filed as active; the % refers to the signal ratio;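 note: cells stimulated with agonist L165041 at 300 nM final during compound exposure; series mostly up to about 62 µM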)
Procedure, shortened: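 HEK293H GeneBLAzer PPARd UAS-bla reporter cells; cpd + L165041 300 nM final, 17 h 37 C; LiveBLAzer B/G FRET substrate 2 h RT; fluorescence intensity read-out. Antagonist mode.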

[4] = qHTS assay to identify small molecule agonists of the farnesoid-X-receptor (FXR) signaling pathway - cell viability counter screen (AID 743218; active = well fitted curve in the direction sought with a large enough effect in the repeat runs; an effect the other way counts as inactive or inconclusive; note: nearly all actives have a fitted effect of over 45% in size)
Procedure, shortened: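 Luminescence from CellTiter-Glo, read after 30 min at RT, reports viability of GeneBLAzer FXR-UAS-bla HEK 293T cells treated 16 h with compounds in the wells used for the beta-lactamase reporter.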

[5] = qHTS assay to identify small molecule antagonists of the farnesoid-X-receptor (FXR) signaling pathway - cell viability counter screen (AID 743221; active = well fitted cell-killing curve with a large enough effect in the repeat runs, not every such curve was filed as active; note: nearly all actives have a fitted effect of over 50% in size)
Procedure, shortened: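 After a 5 h settling period, FXR-bla HEK 293T cells receive compound and chenodeoxycholic acid (50 uM final) and incubate 16 h at 37 C; CellTiter-Glo luminescence, read after 30 min at room temperature, reports cell viability.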

[6] = molecular target: Vitamin D3 receptor (Homo sapiens) (UniProt P11473); assay: qHTS assay to identify small molecule antagonists of the vitamin D receptor (VDR) signaling pathway (AID 743223; active = well fitted inhibition curve with a large enough effect in the signal ratio in the repeat runs, not every such curve was filed as active; the % refers to the signal ratio)
Chain of Vitamin D3 receptor (Homo sapiens) (P11473 whole entry, looked up): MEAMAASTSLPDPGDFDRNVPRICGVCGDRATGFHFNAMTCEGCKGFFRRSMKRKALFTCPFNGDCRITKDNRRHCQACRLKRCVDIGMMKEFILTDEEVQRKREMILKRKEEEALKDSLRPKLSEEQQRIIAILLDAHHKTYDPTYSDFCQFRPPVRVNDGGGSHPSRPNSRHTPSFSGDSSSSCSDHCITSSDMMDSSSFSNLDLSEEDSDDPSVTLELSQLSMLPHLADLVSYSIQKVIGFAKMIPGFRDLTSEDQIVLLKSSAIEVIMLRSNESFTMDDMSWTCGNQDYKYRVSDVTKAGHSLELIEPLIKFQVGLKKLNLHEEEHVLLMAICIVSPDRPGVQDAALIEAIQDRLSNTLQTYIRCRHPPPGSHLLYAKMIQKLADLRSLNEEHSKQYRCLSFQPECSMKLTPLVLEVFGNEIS
Procedure, shortened: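 Reporter line VDR-bla; stimulus 1alpha,25-(OH)2 vitamin D3, 3 nM final; compound co-addition, 16 h 37C/5% CO2; LiveBLAzer B/G substrate 2 h RT; fluorescence intensity.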

[7] = qHTS assay to identify small molecule agonists of the vitamin D receptor (VDR) signaling pathway - cell viability counter screen (AID 743224; active = well fitted curve in the direction sought with a large enough effect in the repeat runs; an effect the other way counts as inactive or inconclusive; note: series mostly up to about 63 µM; nearly all actives have a fitted effect of over 50% in size)
Procedure, shortened: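 Cytotoxicity counter screen: VDR-bla cells, 16 h compound exposure at 37C, 5% CO2; CellTiter-Glo luminescence, 30 min RT, same wells as bla read.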

[8] = qHTS assay to identify small molecule antagonists of the vitamin D receptor (VDR) signaling pathway - cell viability counter screen (AID 743225; active = well fitted curve in the direction sought with a large enough effect in the repeat runs; an effect the other way counts as inactive or inconclusive; note: nearly all actives have a fitted effect of over 50% in size)
Procedure, shortened: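 Parallel cytotoxicity test: VDR-UAS-bla HEK 293T, 3 nM (final) 1-alpha,25-dihydroxyvitamin D3 with test compound, 16 h, 37C. Endpoint is CellTiter-Glo luminescence in the same wells.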

[9] = qHTS assay to identify small molecule agonists of the NFkB signaling pathway - cell viability counter screen (AID 1159515); note: series mostly up to about 61 µM; nearly all actives have a fitted effect of over 55% in size
Procedure, shortened: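 ME-180 NFkB-bla cells, 2,000/well; overnight attach; compound 5 hr, 37 C/5% CO2; LiveBLAzer substrate 1.5 hr RT; then CellTiter-Glo in same wells, 30 min RT, luminescence read.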

[10] = qHTS assay to identify small molecule agonists of the endoplasmic reticulum stress response signaling pathway (AID 1159516; active = well fitted activation curve with a large enough effect in the signal ratio in the repeat runs, not every such curve was filed as active; the % refers to the signal ratio)
Procedure, shortened: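 HeLa ESRE-bla reporter line; cpd 5 h, 37 C/5% CO2; LiveBLAzer B/G FRET substrate 2 h RT; ex 405, em 460/530 nm.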

[11] = qHTS assay to identify small molecule agonists of the endoplasmic reticulum stress response signaling pathway - cell viability counter screen (AID 1159517)
Procedure, shortened: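 ESRE-bla HeLa cells (1,500/well) were plated overnight at 37 C and exposed to compounds for 5 hr. After the 2 hr beta-lactamase substrate read, CellTiter-Glo went into the same wells, and luminescence was read after 30 min at room temperature.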

[12] = qHTS assay to identify small molecule antagonists of the retinoid-related orphan receptor gamma (ROR-gamma) signaling pathway - cell viability counter screen (AID 1159520; active = well fitted curve in the direction sought with a large enough effect in the repeat runs; an effect the other way counts as inactive or inconclusive; note: nearly all actives have a fitted effect of over 50% in size)
Procedure, shortened: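 Cytotoxicity was read from cellular ATP (CellTiter-Glo luminescence) after 16 hr at 37 C with 1 uM doxycycline induction. The inducer was added 2 hr after compound transfer to Tet-on ROR gamma CHO cells.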

[13] = molecular target: Nuclear receptor ROR-gamma (Homo sapiens) (UniProt P51449); assay: qHTS assay to identify small molecule antagonists of the retinoid-related orphan receptor gamma (ROR-gamma) signaling pathway (AID 1159521; active = well fitted curve in the direction sought with a large enough effect in the repeat runs; an effect the other way counts as inactive or inconclusive)
Procedure, shortened: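 Decreased RORE-driven luciferase luminescence indicates antagonism. Tet-on RORγ CHO cells received compound, then 1 uM final doxycycline 2 h later; signal read after 16 h incubation.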

[14] = qHTS assay to identify small molecule agonists of the AP-1 signaling pathway - cell viability counter screen (AID 1159525); note: nearly all actives have a fitted effect of over 55% in size
Procedure, shortened: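 Intracellular ATP by Cell Titer Glo luminescence (30 min, RT) in the same ME-180 AP-1-bla wells after the 5 h compound exposure at 37 °C. Normalised to tetra n-octyl ammonium bromide and DMSO controls.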

[15] = qHTS assay to identify small molecule agonists of the AP-1 signaling pathway (AID 1159526)
[16] = molecular target: Retinoic acid receptor RXR-alpha (Homo sapiens) (UniProt P19793); assay: qHTS assay to identify small molecule agonists of the RXR signaling pathway (AID 1159527); note: nearly all actives have a fitted effect of over 35% in size; note: potency is the fitted concentration of half-maximal effect
Chain of Retinoic acid receptor RXR-alpha (Homo sapiens) (P19793 whole entry, looked up): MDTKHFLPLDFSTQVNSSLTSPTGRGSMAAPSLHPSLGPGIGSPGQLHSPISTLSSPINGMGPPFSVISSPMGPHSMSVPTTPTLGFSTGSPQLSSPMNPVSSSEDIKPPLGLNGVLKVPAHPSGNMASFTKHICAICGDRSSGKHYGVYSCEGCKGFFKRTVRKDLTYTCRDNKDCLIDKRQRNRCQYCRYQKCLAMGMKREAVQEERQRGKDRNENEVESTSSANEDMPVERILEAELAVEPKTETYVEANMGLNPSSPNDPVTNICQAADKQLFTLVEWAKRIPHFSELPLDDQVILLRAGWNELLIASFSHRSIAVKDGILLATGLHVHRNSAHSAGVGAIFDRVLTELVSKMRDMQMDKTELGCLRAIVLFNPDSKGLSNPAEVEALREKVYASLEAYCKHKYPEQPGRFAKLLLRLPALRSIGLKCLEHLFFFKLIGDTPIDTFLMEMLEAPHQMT
Procedure, shortened: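 16 hr incubation of compound-treated RXR-alpha-UAS-bla HEK 293T cells (2% charcoal-stripped FBS, 37 C) preceded a 2 hr room-temperature LiveBLAzer FRET substrate step and blue/green fluorescence measurement.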

[17] = qHTS assay to identify small molecule agonists of the RXR signaling pathway - cell viability counter screen (AID 1159529; active = well fitted curve in the direction sought with a large enough effect in the repeat runs; an effect the other way counts as inactive or inconclusive)
Procedure, shortened: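 In this parallel viability measure, GeneBLAzer RXR-alpha HEK 293T cells (2% charcoal-stripped FBS) were given a 5 hr preincubation, treated with compounds 16 hr at 37 C, and read by CellTiter-Glo luminescence.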

[18] = molecular target: Bile acid receptor (Homo sapiens) (UniProt Q96RI1); assay: qHTS assay to identify small molecule antagonists of the farnesoid-X-receptor (FXR) signaling pathway (AID 743217; active = well fitted inhibition curve with a large enough effect in the signal ratio in the repeat runs, not every such curve was filed as active; the % refers to the signal ratio)
Chain of Bile acid receptor (Homo sapiens) (Q96RI1 whole entry, looked up): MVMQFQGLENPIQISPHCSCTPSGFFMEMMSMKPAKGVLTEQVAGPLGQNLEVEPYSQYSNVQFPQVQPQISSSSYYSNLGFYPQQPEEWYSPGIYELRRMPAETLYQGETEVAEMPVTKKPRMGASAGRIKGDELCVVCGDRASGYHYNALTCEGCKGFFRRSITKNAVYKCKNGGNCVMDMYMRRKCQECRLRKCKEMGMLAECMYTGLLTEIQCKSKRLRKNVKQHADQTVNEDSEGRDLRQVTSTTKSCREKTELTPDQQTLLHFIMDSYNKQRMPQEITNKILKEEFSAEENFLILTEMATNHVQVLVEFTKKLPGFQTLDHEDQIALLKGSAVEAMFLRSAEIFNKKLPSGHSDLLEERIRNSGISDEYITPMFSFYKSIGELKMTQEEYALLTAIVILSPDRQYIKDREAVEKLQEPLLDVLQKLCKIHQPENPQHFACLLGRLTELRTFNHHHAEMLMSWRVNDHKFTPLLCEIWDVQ
Procedure, shortened: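 Read-out: beta-lactamase FRET fluorescence (LiveBLAzer B/G substrate, 2 h, room temperature) in GeneBLAzer FXR-UAS-bla HEK 293T cells. Compounds were co-dosed with 50 uM chenodeoxycholic acid (final) and incubated 16 h at 37 °C.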

[19] = molecular target: Bile acid receptor (Homo sapiens) (UniProt Q96RI1); assay: qHTS assay to identify small molecule agonists of the farnesoid-X-receptor (FXR) signaling pathway (AID 743220; active = well fitted activation curve with a large enough effect in the signal ratio in the repeat runs, not every such curve was filed as active; the % refers to the signal ratio)
Procedure, shortened: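 FXR-UAS-bla HEK 293T cells carrying a UAS-driven beta-lactamase reporter were plated for 5 h at 37C/5% CO2, then exposed to DMSO-dissolved Tox21 10K compounds for 16 h at 37C. A LiveBLAzer B/G FRET substrate was loaded for 2 h at room temperature before fluorescence reading.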

[20] = molecular target: Vitamin D3 receptor (Homo sapiens) (UniProt P11473); assay: qHTS assay to identify small molecule agonists of the vitamin D receptor (VDR) signaling pathway (AID 743222)
Procedure, shortened: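 Beta-lactamase reporter readout (LiveBLAzer B/G FRET, 2 h RT) in VDR-bla cells after 16 h compound treatment at 37C, 5% CO2; cells pre-incubated 4 h before pin transfer of DMSO solutions.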

SMILES	outcome [1]	outcome [2]	outcome [3]	outcome [4]	outcome [5]	outcome [6]	outcome [7]	outcome [8]	outcome [9]	Potency [10]	outcome [11]	outcome [12]	outcome [13]	outcome [14]	Potency [15]	Potency [16]	Potency [17]	outcome [18]	outcome [19]	outcome [20]
Clc1ccc2c(c1)Nc1ccccc1S2	inactive	inactive	inactive	inactive	inactive	inactive	inactive	inactive	inactive	inactive	inactive	inactive	inactive	inactive	inactive	inactive	inactive			
CC(=O)SCC(CC(=O)c1ccc(C)cc1)C(=O)O (configuration not stated)	inactive	inactive	inactive		inactive	inactive	inactive		inactive	inactive	inactive	inactive	inactive	inactive	inactive	inactive	inactive	inactive	inactive	inactive
C=C(C)C(=O)OCCCC	inactive	inactive	inactive	inactive	inactive		inactive		inactive	inactive	inactive	inactive	inactive	inactive	inactive	inactive	inactive			
O=CN1CCCCC1	inactive	inactive	inactive	inactive	inactive	inactive			inactive	inactive	inactive	inactive	inactive	inactive	inactive	inactive	inactive			inactive
O=Cc1ccccc1S(=O)(=O)O	inactive	inactive	inactive	inactive	inactive	inactive	inactive		inactive	inactive	inactive	inactive	inactive	inactive	inactive	9.77 µM (active)	inactive			inactive
CCN(CC)CC	inactive	inactive	inactive	inactive	inactive	inactive	inactive	inactive	inactive	inactive	inactive	inactive	inactive	inactive	inactive	inactive	inactive	inactive		inactive
C=CC(C)(CCC=C(C)C)OC(=O)C(C)C (configuration not stated)	inactive	inactive	inactive	inactive	inactive	inactive	inactive		inactive	inactive	inactive	inactive	inactive	inactive	inactive	inactive	inactive			inactive
COC(=O)c1ccc(NC(C)=O)cc1OC	inactive	inactive	inactive	inactive	inactive		inactive	inactive	inactive	inactive	inactive	inactive	inactive	inactive	inactive	inactive	inactive	inactive	inactive	
